This passage reports Potency and outcome results from PubChem BioAssay (Tox21).

Assay [1] can be described thus: qHTS assay to test for compound auto fluorescence at 535 nm (green) in HEK293 cells (AID 720680). (qHTS replaces the single test concentration by a dilution series.)
A short description of assay [2]: qHTS assay to test for compound auto fluorescence at 460 nm (blue) in HEK293 cell free culture (AID 720681). The gist of the method:
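Test compounds were pinned into cell-free culture medium (DMEM with 10% FBS) and fluorescence was read directly at Ex/Em 405/460 nm. Signals were expressed as fluorescence equivalents of triamterene, with DMSO vehicle as control.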

Assay [3] can be described thus: qHTS assay to test for compound auto fluorescence at 535 nm (green) in HEK293 cell free culture (AID 720682). Summed up: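 Compounds were pin-transferred into cell-free DMEM with 10% FBS, and green fluorescence was read at excitation 485 nm and emission 535 nm. Intensities were expressed as fluorescein-equivalent values.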
Assay [4] is described as follows: qHTS assay to test for compound auto fluorescence at 590 nm (red) in HepG2 cell free culture (AID 720684). The gist of the method:
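Readout: intrinsic compound fluorescence at 590 nm emission after 540 nm excitation, scaled to Rose Bengal sodium. Matrix was cell-free MEM with 10% FBS; DMSO vehicle wells served as control.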

Assay [5] is described as follows: qHTS assay to test for compound auto fluorescence at 460 nm (blue) in HepG2 cell free culture (AID 720685). The gist of the method:
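Cell-free plates of MEM plus 10% FBS received 23 nL compound or DMSO vehicle; blue-channel (405/460 nm) intensity scored against triamterene as reference fluorophore.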

A short description of assay [6]: qHTS assay to test for compound auto fluorescence at 535 nm (green) in HepG2 cell free culture (AID 720686).
Assay [7] in a line: qHTS assay to test for compound auto fluorescence at 460 nm (blue) in HepG2 cells (AID 720687). Summed up: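 Cells (2,000/well in MEM with 10% FBS) attached overnight at 37 C, then were exposed to compound or DMSO for 1 hr at 37 C, 5% CO2. Fluorescence read at Ex/Em 405/460 nm, expressed as triamterene-equivalent signal.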
The target in assay [8] is Glucocorticoid receptor (Homo sapiens) (UniProt P04150). Nature of the assay: qHTS assay to identify small molecule agonists of the glucocorticoid receptor (GR) signaling pathway (AID 720691; active = well fitted activation curve with a large enough effect in the signal ratio in the repeat runs, not every such curve was filed as active; the % refers to the signal ratio). The gist of the method:
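Cells: GR-bla HeLa, endogenous GR with stably integrated GRE-beta-lactamase reporter. Treatment 18 h, 37 C, compounds delivered in DMSO. Detection via LiveBLAzer B/G FRET substrate, 2 h RT, fluorescence intensity.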

A short description of assay [9]: qHTS assay to identify small molecule antagonists of the glucocorticoid receptor (GR) signaling pathway - cell viability counter screen (AID 720693). Also: nearly all actives have a fitted effect of over 55% in size. Also: potency is read from the fitted curve at half-maximal effect.
The nature of assay [10]: qHTS assay for identifying genotoxic compounds that show differential cytotoxicity against isogenic chicken DT40 cell lines with known DNA damage response pathways - Rev3 mutant cell line (AID 743014). Also: nearly all actives have a fitted effect of over 55% in size. Also: potency is read from the fitted curve at half-maximal effect.
Assay [11] can be described thus: qHTS assay for identifying genotoxic compounds that show differential cytotoxicity against isogenic chicken DT40 cell lines with known DNA damage response pathways - Rad54/Ku70 mutant cell line (AID 743015). Also: nearly all actives have a fitted effect of over 60% in size. Also: potency is read from the fitted curve at half-maximal effect.
The nature of assay [12]: qHTS assay to identify small molecule antagonists of the androgen receptor (AR) signaling pathway - cell viability counter screen (AID 743033; also: nearly all actives have a fitted effect of over 45% in size).
For assay [13], the target named is Androgen receptor (Homo sapiens) (UniProt P10275). Briefly: qHTS assay to identify small molecule antagonists of the androgen receptor (AR) signaling pathway (AID 743035; active = well fitted inhibition curve with a large enough effect in the signal ratio in the repeat runs, not every such curve was filed as active; the % refers to the signal ratio). The gist of the method:
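Quantitative HTS of the Tox21 10K library used HEK293 AR-UAS-bla cells stimulated with R1881 alongside compound for 16 h at 37C, followed by beta-lactamase FRET detection (LiveBLAzer B/G, 2 h, RT).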

For assay [14] the target is unchanged. Briefly: qHTS assay to identify small molecule agonists of the androgen receptor (AR) signaling pathway (AID 743036; active = well fitted activation curve with a large enough effect in the signal ratio in the repeat runs, with a control signal flat, not every such curve was filed as active; the % refers to the signal ratio). The gist of the method: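 Activation was read as beta-lactamase FRET signal from LiveBLAzer B/G substrate, added for 2 h at room temperature. Before that, GeneBLAzer AR-UAS-bla GripTite (HEK293) cells had 16 h compound exposure at 37C.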
The target is the same in assay [15]. Nature of the assay: qHTS assay to identify small molecule agonists of the androgen receptor (AR) signaling pathway using the MDA cell line (AID 743040; also: nearly all actives have a fitted effect of over 20% in size). Summed up:
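Agonist activity is measured as luciferase luminescence in human MDA-kb2 cells whose MMTV reporter responds to both AR and GR. Compounds in DMSO incubate 16 h at 37C, 0% CO2, and ONE-Glo is read after 30 min.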

For assay [16] the target is unchanged. Briefly: qHTS assay to identify small molecule antagonists of the androgen receptor (AR) signaling pathway using the MDA cell line (AID 743042; also: nearly all actives have a fitted effect of over 55% in size). Summed up: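 MDA-kb2 cells (human breast carcinoma, stably carrying an MMTV-luciferase reporter responsive to AR and GR) were plated at 3,000 cells/well and preincubated 5 hr at 37C, then given compound plus R1881 agonist for 16 h. ONE-Glo luminescence was read.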

A short description of assay [17]: qHTS assay to test for compound auto fluorescence at 590 nm (red) in HEK293 cell free culture (AID 720683). The gist of the method: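 Tox21 10K library compounds were pinned into cell-free DMEM with 10% FBS and fluorescence was read at excitation 540 nm. Activity is expressed as Rose Bengal sodium equivalency.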
Assay [18] can be described thus: qHTS assay to identify small molecule antagonists of the androgen receptor (AR) signaling pathway using the MDA cell line - cell viability counter screen (AID 743041; also: nearly all actives have a fitted effect of over 45% in size). Summed up: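 qHTS viability read-out; MDA-kb2 AR-luc; R1881-stimulated; 16 h exposure at 37C, 0% CO2; CellTiter-Fluor, 30 min; fluorescence intensity.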
Assay [19] is described as follows: qHTS assay for identifying genotoxic compounds that show differential cytotoxicity against isogenic chicken DT40 cell lines with known DNA damage response pathways - wild type cell line (AID 743012). Also: nearly all actives have a fitted effect of over 60% in size. Also: potency is read from the fitted curve at half-maximal effect. The gist of the method:
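Luminescent ATP viability signal (CellTiter-Glo, 30 min RT) recorded after wild type DT40 cells were incubated with compounds for 40 h at 37 C/5% CO2.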

The target in assay [20] is Glucocorticoid receptor (Homo sapiens) (UniProt P04150). Nature of the assay: qHTS assay to identify small molecule antagonists of the glucocorticoid receptor (GR) signaling pathway (AID 720692; active = well fitted inhibition curve with a large enough effect in the signal ratio in the repeat runs, not every such curve was filed as active; the % refers to the signal ratio). Summed up:
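Quantitative HTS in antagonist format: HeLa cells expressing endogenous GR and a stably integrated GRE-bla reporter, stimulated with 5 nM dexamethasone (final) alongside test compounds for 18 h.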

Records with an inconclusive call do not appear. Activity calls are given as the source filed them. Unless noted, calls follow the shape of the dose curve; as a rule, active = well fitted curve in the direction sought with a large enough effect in the repeat runs; inconclusive = weak or mixed curves; inactive = no such curve, though single readings can be large; an effect the other way counts as inactive or inconclusive.

Chain of Androgen receptor (Homo sapiens) (P10275 whole entry, looked up): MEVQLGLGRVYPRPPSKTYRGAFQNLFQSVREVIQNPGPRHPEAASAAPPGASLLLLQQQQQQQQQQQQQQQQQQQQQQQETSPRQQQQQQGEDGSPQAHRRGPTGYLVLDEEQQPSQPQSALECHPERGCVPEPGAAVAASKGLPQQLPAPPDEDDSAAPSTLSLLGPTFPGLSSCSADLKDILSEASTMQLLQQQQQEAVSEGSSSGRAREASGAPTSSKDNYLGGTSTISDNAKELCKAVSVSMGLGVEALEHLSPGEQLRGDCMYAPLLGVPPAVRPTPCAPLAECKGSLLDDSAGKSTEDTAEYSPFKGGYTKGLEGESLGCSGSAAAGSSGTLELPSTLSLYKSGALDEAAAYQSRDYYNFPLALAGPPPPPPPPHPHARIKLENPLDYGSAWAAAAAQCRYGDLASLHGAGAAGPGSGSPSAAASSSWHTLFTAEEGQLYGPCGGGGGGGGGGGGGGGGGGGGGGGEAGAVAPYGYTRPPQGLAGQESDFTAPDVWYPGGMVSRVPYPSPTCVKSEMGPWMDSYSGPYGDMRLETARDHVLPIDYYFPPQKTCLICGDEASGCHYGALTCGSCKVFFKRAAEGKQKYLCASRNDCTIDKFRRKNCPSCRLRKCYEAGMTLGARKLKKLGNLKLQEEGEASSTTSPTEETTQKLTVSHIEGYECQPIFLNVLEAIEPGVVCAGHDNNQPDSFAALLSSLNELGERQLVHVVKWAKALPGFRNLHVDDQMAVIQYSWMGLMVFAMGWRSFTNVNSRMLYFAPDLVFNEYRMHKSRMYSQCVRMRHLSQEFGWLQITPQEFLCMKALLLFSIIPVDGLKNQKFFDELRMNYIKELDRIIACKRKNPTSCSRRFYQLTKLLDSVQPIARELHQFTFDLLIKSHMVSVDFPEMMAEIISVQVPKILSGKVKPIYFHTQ
Chain of Glucocorticoid receptor (Homo sapiens) (P04150 whole entry, looked up): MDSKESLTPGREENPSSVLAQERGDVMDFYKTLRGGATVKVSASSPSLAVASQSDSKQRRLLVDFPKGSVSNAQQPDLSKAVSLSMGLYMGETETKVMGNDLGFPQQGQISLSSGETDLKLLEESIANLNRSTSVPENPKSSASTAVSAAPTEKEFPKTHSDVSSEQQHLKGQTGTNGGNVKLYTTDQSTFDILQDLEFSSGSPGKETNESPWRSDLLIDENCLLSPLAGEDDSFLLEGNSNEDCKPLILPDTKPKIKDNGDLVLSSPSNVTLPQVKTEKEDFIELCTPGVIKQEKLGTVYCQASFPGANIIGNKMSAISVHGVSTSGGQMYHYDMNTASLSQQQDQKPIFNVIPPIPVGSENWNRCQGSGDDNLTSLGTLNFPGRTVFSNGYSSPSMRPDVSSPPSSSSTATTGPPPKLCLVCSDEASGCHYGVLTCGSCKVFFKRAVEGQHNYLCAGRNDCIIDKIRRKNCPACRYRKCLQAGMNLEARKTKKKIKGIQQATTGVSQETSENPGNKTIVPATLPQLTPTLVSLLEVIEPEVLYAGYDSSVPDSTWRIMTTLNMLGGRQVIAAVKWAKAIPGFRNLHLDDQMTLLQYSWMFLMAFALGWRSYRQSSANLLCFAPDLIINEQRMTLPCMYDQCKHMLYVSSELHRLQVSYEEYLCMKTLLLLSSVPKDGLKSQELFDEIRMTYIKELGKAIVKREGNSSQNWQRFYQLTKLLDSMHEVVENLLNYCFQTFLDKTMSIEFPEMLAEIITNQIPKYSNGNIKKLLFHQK

On to `CN(C)Cc1ccccc1O`, for which the Potency result in assay [1], in assay [2], in assay [3], in assay [4], in [5] and in [6] was “inactive” throughout. Moreover, the Potency result in assay [7], in [8], in assay [9], in [10], in assay [11] and in [12] was “inactive” each time. Moreover, the Potency entry in assay [13], in [14] and in assay [16] was “inactive” each time. In addition, the compound was classed as inactive in [15].

As to `CCC(CC)(CC(=O)Nc1cccc(/C=C/c2nc(C3CCC3)cs2)c1)C(=O)O`, the Potency result in assay [1], in [2], in assay [3], in assay [17], in assay [4] and in [5] was “inactive” throughout. The Potency result in assay [6], in [9], in assay [12] and in assay [18] was “inactive” in each case.

With `CC(=O)OCC=C(C)C`, the Potency result in assay [1], in assay [2], in assay [3], in [4], in assay [5] and in assay [6] was “inactive” each time. The Potency entry in assay [7], in assay [8], in assay [9], in [19], in assay [10] and in assay [11] was “inactive” throughout. The Potency result in [12], in assay [13], in assay [14], in [18] and in assay [16] was “inactive” in each case. For the same compound, the compound was called inactive in assay [15].

As to `[Cl][Pt-2]([Cl])([Cl])[Cl]`, the Potency entry in assay [1], in assay [2], in assay [3], in assay [17], in [4] and in assay [5] was “inactive” in each case. The Potency result in [6], in [8], in assay [9], in [11], in [12] and in assay [18] was “inactive” each time.

For the compound `CCC(C)[O-].CCC(C)[O-].CCOC(=O)/C=C(/C)[O-].[Al+3]`, the Potency entry in assay [1], in [2], in [3], in assay [17], in [4] and in [5] was “inactive” each time. For the same compound, the Potency entry in assay [6], in assay [7], in assay [9], in assay [12] and in [18] was “inactive” throughout.

As to `O=C(O)CCN(C1(C(=O)NO)CCCC1)S(=O)(=O)c1ccc(Oc2ccc(F)cc2)cc1`, the Potency entry in assay [1], in assay [2], in [3], in assay [4], in assay [5] and in [6] was “inactive” throughout. The Potency result in assay [7], in assay [9], in assay [19], in [10], in assay [11] and in assay [12] was “inactive” in each case. For the same compound, the Potency entry in [18] is “inactive”.

As to `CC(C)(C)c1csc(-c2cc3cc(OCc4ccccc4CC(=O)O)ccc3o2)n1`, the Potency entry in [1], in assay [2], in assay [3], in assay [17], in assay [4] and in assay [5] was “inactive” throughout. For the same compound, the Potency entry in assay [6] and in assay [7] was “inactive” throughout. Besides, the Potency is 49 µM (active) in assay [9] and 61.1 µM (active) in assay [11].

For the compound `O=C1NC(=O)[C@@H]2CC=CC[C@H]12`, the Potency result in assay [1], in [2], in [3], in assay [4], in assay [5] and in [6] was “inactive” in each case. Further, the Potency entry in assay [7], in [8], in [20], in assay [9], in [12] and in assay [18] was “inactive” in each case. In addition, the Potency in assay [19] is 61.1 µM (active); in assay [10], 48.6 µM (active).

Turning to `Cc1ccc(C(=O)O)cc1`, the Potency entry in [1], in [2], in assay [3], in assay [17], in assay [4] and in assay [5] was “inactive” each time. In addition, the Potency result in assay [6], in [9], in assay [19], in assay [11], in [12] and in [18] was “inactive” throughout.

With `OC1CCCc2ccccc21` (stereo not drawn), the Potency entry in [1], in assay [2], in assay [3], in [17], in assay [4] and in assay [5] was “inactive” throughout. Moreover, the Potency entry in assay [6], in assay [9], in assay [19], in [12] and in assay [18] was “inactive” throughout.

With `O=[N+]([O-])c1ccc(F)c(Cl)c1`, the Potency entry in [1], in assay [2], in assay [3], in assay [17], in [4] and in [5] was “inactive” throughout. The Potency result in assay [6], in assay [8], in assay [20], in [9], in assay [19] and in assay [10] was “inactive” in each case. The Potency entry in assay [11] and in assay [12] was “inactive” each time.

On to `C#C[C@]1(OC(C)=O)CC[C@H]2[C@@H]3CCC4=C/C(=N/O)CC[C@@H]4[C@H]3CC[C@@]21CC`, for which the Potency result in assay [1], in assay [2], in assay [3], in assay [17], in assay [4] and in assay [5] was “inactive” each time. Moreover, the Potency entry in assay [6], in assay [12] and in assay [18] was “inactive” throughout. For the same compound, the Potency in assay [9] is 21.3 µM (active); in assay [19] it was 9.44 µM (active); in assay [10] it was 13.3 µM (active); in assay [11], 10.6 µM (active).

For `O=C(Oc1ccccc1)Oc1ccccc1`, the Potency entry in assay [1], in assay [2], in assay [3], in [17], in assay [4] and in assay [5] was “inactive” in each case. Moreover, the Potency result in assay [6], in assay [9], in [19], in assay [10], in assay [11] and in assay [12] was “inactive” each time. In addition, in assay [18], the Potency result is “inactive”.

Regarding `CCc1oc2ccccc2c1C(=O)c1cc(I)c(O)c(I)c1`, the Potency result in assay [1], in assay [2], in [3], in assay [17], in [4] and in assay [5] was “inactive” each time. In addition, the Potency entry in [6], in assay [7] and in [12] was “inactive” in each case. Besides, the Potency in assay [19] is 29.8 µM (active); in assay [10] it was 33.5 µM (active).
